Screening data deposited in PubChem BioAssay by National Center for Advancing Translational Sciences (NCATS).
TRHR agonist – activates the human TRH receptor; P34981; TRHR cells, calcium flux fluo-8, FDSS agonist mode; activation, % at 2 µM; 0.18% of 360,000 active; AID 493084
Target sequence (P34981 whole entry, looked up): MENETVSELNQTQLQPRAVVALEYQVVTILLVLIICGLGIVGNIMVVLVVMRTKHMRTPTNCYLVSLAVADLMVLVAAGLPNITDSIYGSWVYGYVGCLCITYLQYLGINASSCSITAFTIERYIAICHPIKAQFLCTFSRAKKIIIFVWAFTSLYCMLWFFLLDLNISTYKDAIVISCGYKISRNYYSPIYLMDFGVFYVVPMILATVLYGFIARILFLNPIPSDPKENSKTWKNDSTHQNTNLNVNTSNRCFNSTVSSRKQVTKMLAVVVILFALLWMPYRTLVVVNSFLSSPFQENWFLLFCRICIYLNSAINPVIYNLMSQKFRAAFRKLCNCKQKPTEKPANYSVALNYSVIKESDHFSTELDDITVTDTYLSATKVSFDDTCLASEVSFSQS
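TRHR-expressing cells loaded with fluo-8 calcium dye; 23 nL library compound pin-transferred, kinetic FDSS fluorescence (Ex 480/Em 530) recorded about 180 s for agonist-induced calcium release, before a 10 nM TRH EC20 addition for potentiator mode.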
D1 PAM – potentiators of human D1 dopamine receptor; potentiation, % at 10 µM; P21728; HEK293 TREx D1 cells, calcium flux, dopamine EC20 potentiation; 0.036% of 360,000 active; AID 504651; in the data active means potentiation above about 30%
TRHR enhancer – TRH receptor (human) allosteric enhancement | AID 493056 | TRHR cells, fluo-8 calcium fluorescence, EC20 TRH enhancement | enhancement, % at 2 µM | 0.66% of 360,000 active; in the data active means enhancement above about 30%
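Enhancer read-out: after compound pinning and an initial kinetic agonist-mode read, an EC20 of TRH (10 nM final) was injected and fluo-8 calcium signal (Ex 480/Em 530) followed at 1 s/cycle for 100 cycles in TRHR-expressing cells.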
D1 ag – agonists of human D1 dopamine receptor | P21728 | HEK293 T-REx D1 cells, calcium flux, agonist mode | activation, % at 2 µM | 1% of 360,000 active
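Inducible HEK293 T-REx D1 cells, force-coupled to calcium signalling, were plated at 4000 cells/well with tetracycline and held overnight at 30 C. After no-wash calcium dye loading, compound-evoked calcium rise over 180 s flagged agonists.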
D1 antagonist – antagonists of human D1 dopamine receptor | 3.2% of 360,000 active | P21728 | HEK293 TREx D1 cells, calcium flux, dopamine EC80; stronger effect = lower value | activity change, negative = inhibition, % at 10 µM | AID 504652; in the data active means activity change below about -30%
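HEK293 T-REx cells expressing inducible, force-coupled D1 receptor; no-wash Ca dye, 30–90 min RT. Cmpd → 180 s read at 1 Hz → EC80 DA → 180 s read.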
Large screens that a line does not name were inactive; ! = repeats disagree. Hits are enriched below; roughly 4.6% of the tested compounds scored in any of these assays. Unless noted, no stated cut-off is given here; in the data, active means activation above about 30%; inactive means the rest.

CC1CC(C)CN(CCOc2ccc(Cl)cc2Cl)C1 (configuration not stated)	none
O=C(COc1ccccc1)N(Cc1cccnc1)c1nc2ccc(Cl)cc2s1	none (no result: D1 antagonist)
COc1cc(CNCc2cccs2)ccc1OCc1ccccc1	none
Cc1nc(SCC(=O)Nc2ccccc2C)cc(-c2ccccc2)n1	none
Cc1[nH]c2ccccc2c1C(=O)CN1C(=O)NC(C)(c2ccc(Cl)cc2Cl)C1=O (configuration not stated)	D1 ag 37
CSCC[C@@H](C(=O)NCCCCCCCCCCC(=O)N1CCNCC1)n1cc(CCO)nn1	D1 antagonist -36
O=C(Cc1nnc(CNC(=O)c2ccccc2)s1)Nc1ccc(C(F)(F)F)cc1Cl	none
O=[N+]([O-])c1ccc(O)c(C2=NNC(c3ccccc3F)C2)c1 (configuration not stated)	D1 antagonist -32.9
C/C(=N\NC(=O)Cc1cccn1C)c1ccc2ccccc2c1	D1 antagonist -36
CCOc1ccc(CCNC(=O)Cn2ncc3c([nH]c4ccccc43)c2=O)cc1OCC	none
CC(C)S(=O)(=O)c1oc(-c2cccs2)nc1S(=O)(=O)c1ccc(F)cc1	none
COc1cc(C(=O)OCC(=O)N2CCCC2)cc(OC)c1OC	D1 antagonist -42
CCS(=O)(=O)CCn1c([N+](=O)[O-])cnc1C	TRHR enhancer 37
CCc1cc(C(=O)Nc2c(C)nn(Cc3ccc(C)cc3)c2C)no1	none
CC(=O)c1ccc(N2CCN(S(=O)(=O)c3ccc4ccccc4c3)CC2)cc1	D1 antagonist -35.3
CN(C(=O)CC1C(=O)NCCN1Cc1ccc(F)cc1)C1CCOCC1 (configuration not stated)	none
CC(C)c1ccc(NC(=O)CSc2nc(=O)n(Cc3ccccn3)c3c2CCC3)cc1	none (no result: D1 antagonist)
Cc1ccnc(NS(=O)(=O)c2ccc(NC(=O)C3CCCCC3C(=O)O)cc2)n1 (configuration not stated)	none
c1ccc(-n2nnnc2SCCCSc2nc3ccccc3s2)cc1	TRHR enhancer 34
COc1ccc(C)cc1NC(=O)Cn1c(=O)cc(C)c2c(C)nn(C)c21	D1 antagonist -31
O=C(Cc1ccc(F)cc1)NCCc1csc(-c2cccc(F)c2)n1	none
CS(=O)(=O)Nc1ccc(C(=O)Nc2ccc3ccccc3c2)cc1	D1 antagonist -38
CCN(C(=O)c1ccc2c(SCC(=O)O)c3c(nc2c1)CCC3)c1cc(Cl)ccc1OC	none
O=C1CC(c2ccccc2Cl)CC(O)=C1C=NCCCO (configuration not stated)	TRHR enhancer 34
CCOc1ccc(-n2c(=O)c3c(C)c(C)sc3n(CC(=O)c3ccccc3)c2=O)cc1	none
CC1(C)Cc2cccc(C(=O)Nc3ccncc3)c2O1	none
Cc1ccc(Cl)cc1-n1ncc2c(NCCCc3ccccc3)ncnc21	D1 antagonist -36
CCOC(=O)c1ccc2c(c1)N(Cc1cccc(C(F)(F)F)c1)C(=O)c1ccccc1S2(=O)=O	D1 antagonist -51
CCN(CC(=O)NCc1cccs1)C(=O)C1CC(=O)N(c2ccc(OC)cc2OC)C1 (configuration not stated)	D1 antagonist -34
COc1cccc(CNCCSc2nnnn2-c2ccccc2)c1OC	none
Cc1nn(CCc2nn[nH]n2)c2nc(C(F)(F)F)cc(C(F)(F)F)c12	none
CCc1ccc(N=Nc2ccc(O)c3[nH]cnc23)cc1	D1 ag 40 (no result: D1 antagonist)
O=C(CN1C(=O)/C(=C/c2ccc(C(F)(F)F)cc2)Sc2ccccc21)NCCCN1CCOCC1	D1 antagonist -34
COc1cc(Cl)c(C)cc1NC(=O)C(OC(=O)CNC(=O)c1ccccc1)c1ccccc1 (configuration not stated)	none
CCCCNc1c2c3c(cccc3n(C)c1=O)C(=O)c1ccccc1-2	TRHR agonist 94.4, D1 ag 326.2, D1 antagonist -46.7
N#Cc1cccc(NC(=O)c2ccc3c(c2)N(Cc2cccc(Cl)c2)C(=O)c2ccccc2S3(=O)=O)c1	TRHR enhancer 31
O=C(COC(=O)Cn1nc(-c2ccccc2)oc1=O)Nc1ccc(F)cc1	D1 antagonist -34
COc1ccc(C(=O)CCC(=O)Nc2cc(C)ccc2C)cc1	none
Cc1cccc(-c2cc(C(=O)Nc3cccnc3)c3ccccc3n2)c1	none
CCOC(=O)c1cc(OC(=O)c2cccc(C)c2)n(-c2ccccc2)n1	none
O=C(Nc1ccncc1)C1CCN(S(=O)(=O)c2cccc(C(F)(F)F)c2)CC1	D1 antagonist -44 (no result: D1 PAM)
CCSc1nnc(NC(=O)NCC(F)(F)F)s1	TRHR enhancer 34
CNCc1cc(Br)c(OCC(=O)Nc2ccccc2OC)c(OC)c1	none
c1ccc(N2OCC3Cn4c(nc5ccccc54)C32)cc1 (configuration not stated)	D1 antagonist -36
COc1ccc2nc(NC(=O)c3cc(=O)c4ccccc4o3)sc2c1	TRHR enhancer 40
O=[N+]([O-])c1cccc(S(=O)(=O)N2CCN(S(=O)(=O)c3ccc4c(c3)OCCO4)CC2)c1	none
O=C1NC(=S)N/C1=C\c1ccc(Oc2ccc(C(F)(F)F)cc2[N+](=O)[O-])c(Cl)c1	D1 antagonist -52
CCOc1ccc(CCNC(=O)c2cn(CC)c3ccc(S(=O)(=O)N4CCc5ccccc5C4)cc3c2=O)cc1OCC	D1 antagonist -47
O=C(Nc1cccnc1)Nc1cc(Cl)cc(Cl)c1	D1 antagonist -33.3
COC(=O)CN1C(=O)CSc2ccc(S(=O)(=O)Nc3ccc(C)c(Cl)c3)cc21	none
Cc1ccc(NC(=O)CN2CCC(C(=O)c3ccc4c(c3)OCCO4)CC2)cc1	none
CC(=O)N1CCc2cc(Br)cc(S(=O)(=O)NCCc3cccc(C)c3)c21	none
COc1ccc(NC2=NCC(Cc3ccc(Br)cc3)S2)cc1 (configuration not stated)	D1 ag 32
COc1ccc(-n2nc(C(=O)O)c3csc(N)c3c2=O)cc1	none
COc1cccc2c1-c1c(O)cccc1C2=O	none
NS(=O)(=O)c1cccc(NC(=O)c2cc(=O)c3ccccc3o2)c1	none
O=C(O)c1ccc2c(c1)C(=O)N([C@H](Cc1ccc(-c3ccccc3)cc1)C(=O)O)C2=O	D1 antagonist -35
O=C(Nc1cccc(NC(=O)c2ccccc2Cl)c1)c1ccc([N+](=O)[O-])o1	D1 antagonist -46
Cc1ccc(Cl)c(OC(=O)Cn2cnc3c2c(=O)n(C)c(=O)n3C)c1	D1 antagonist -40.9
CSCCC(NC(=O)c1ccc(Cl)cc1)C(=O)OCC(C)=O (configuration not stated)	none
COc1cc(OC)c(NS(=O)(=O)c2cc(-c3cnc(C)o3)ccc2OC)cc1Cl	none
Cc1cc(S(=O)(=O)C(CNC(=O)c2ccc(OC(C)C)cc2)c2cccs2)ccc1F (configuration not stated)	D1 antagonist -74
Cc1[nH][nH]c(=O)c1C(c1ccc(-c2cccc(Cl)c2)o1)c1c(C)[nH][nH]c1=O	none
CC1CCC2(CC1)NC(=O)N(CC(=O)N1CCN(S(=O)(=O)c3ccc4c(c3)CCC4)CC1)C2=O (configuration not stated)	none
